This is a sample that favours compounds with a hit; in the whole collection about 6.1% have one here.
RORg inh: qHTS for inhibitors of ROR gamma transcriptional activity; Nuclear receptor ROR-gamma (Mus musculus), P51450; Drosophila S2 Gal4-RORgamma UAS-luciferase reporter, 20 h; Potency, µM (doses to about 53.6 µM), usual class: inhibitors; actives 5.4% (n = 310,000); AID 2551, 2010; also: nearly all actives have a fitted effect of over 60% in size
Target sequence (P51450 whole entry, looked up, the tested form may be a part): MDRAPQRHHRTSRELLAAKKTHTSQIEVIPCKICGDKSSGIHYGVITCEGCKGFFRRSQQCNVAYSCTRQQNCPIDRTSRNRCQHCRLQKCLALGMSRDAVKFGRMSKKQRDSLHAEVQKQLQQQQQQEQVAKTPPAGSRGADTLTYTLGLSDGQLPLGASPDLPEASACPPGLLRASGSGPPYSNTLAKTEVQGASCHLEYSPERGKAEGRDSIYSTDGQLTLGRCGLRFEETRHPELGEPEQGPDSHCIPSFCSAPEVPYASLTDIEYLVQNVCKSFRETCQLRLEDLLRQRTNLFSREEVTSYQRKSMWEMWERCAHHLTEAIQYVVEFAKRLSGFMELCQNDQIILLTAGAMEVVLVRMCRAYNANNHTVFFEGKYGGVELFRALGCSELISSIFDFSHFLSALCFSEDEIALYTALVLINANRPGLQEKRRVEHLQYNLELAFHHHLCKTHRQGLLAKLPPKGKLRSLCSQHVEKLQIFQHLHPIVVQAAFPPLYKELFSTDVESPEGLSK
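Using a luciferase readout, inhibitors were identified by reduced reporter activity in Drosophila cells coexpressing a copper-inducible Gal4–ROR gamma fusion and UAS-driven Photinus luciferase, incubated 20 hr after 700 uM copper sulfate.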
HepG2 tox: qHTS for Inhibitors of TGF-b: Cytotox Counterscreen. Potency, µM (highest dose often 46.1 µM), hits mostly cytotoxic. HepG2 CAGA-GFP viability, ATP luminescence, 18 h. AID 588856, 2011. actives 0.76% (n = 410,000)
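HepG2 CAGA-GFP cells (1000/well, DMEM with 1% FBS) received compound, then TGF-beta at 500 pg/mL final, and were incubated 18 hours at 37 degrees C. Viability was read by CellTiter-Glo luminescence. Media-only wells were set as complete cell-killing and DMSO as no toxicity.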
TGFb SMAD3 inh: qHTS for Inhibitors of TGF-b; HepG2 CAGA-GFP TGF-b/SMAD3 reporter, GFP fluorescence, 18 h; TGF-beta stimulated, 500 pg/mL final; Potency, µM (top dose mostly 46.1 µM), actives largely listed as inhibitors; actives 1.2% (n = 410,000); AID 588855, 2011; also: nearly all actives have a fitted effect of over 65% in size
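Inhibition was scored as loss of TGF-beta-induced (500 pg/mL final, 18 hours, 37 degrees C) GFP in HEPG2 cells carrying a CAGA-GFP reporter, in DMEM with 1% FBS. Well GFP was summed per cell; Activity was normalised to unstimulated and stimulated DMSO wells, then concentration-response fitting.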
ATXN2 expr inh: Primary qHTS for Inhibitors of ATXN expression. HEK-293 ATXN2-luciferase reporter, luminescence, 24 h. Potency, µM (titrated, usually from 57 µM), most hits filed as inhibitors. actives 0.72% (n = 360,000); also: nearly all actives have a fitted effect of over 55% in size
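ATXN2-luciferase reporter cells (luciferase flanked by upstream and downstream ATXN2 gene portions) were treated 24 h at 37 °C with compounds at up to 57 uM. SteadyGlo luminescence gave expression; GF-AFC fluorescence gave viability.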
ATXN viability: Viability Counterscreen for Primary qHTS for Inhibitors of ATXN expression; actives 0.49% (n = 400,000); Potency, µM (doses to about 56.7 µM), actives largely listed as cytotoxic; S2 cells (HEK-293 line with an ATXN2-luciferase reporter) viability, CellTiter-Fluor protease fluorescence, 24 h; also: nearly all actives have a fitted effect of over 40% in size
VP16 counter: VP16 counterscreen qHTS for inhibitors of ROR gamma transcriptional activity | actives 3.5% (n = 310,000) | AID 2546, 2010 | Potency, µM (doses to about 53.6 µM), most hits filed as inhibitors | Drosophila S2 Gal4-VP16 UAS-luciferase, luminescence, 20 h;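 also: Gal4-VP16 expression switched on by copper sulfate through the metallothionein promoter; nearly all actives have a fitted effect of over 50% in size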
Numbers stand for hits; - = inactive; ? = inconclusive; . = no result shown; [ ] = another dose, or the depositor's remark. Calls follow the shape of the dose curve; as a rule, active = well fitted curve in the direction sought with a large enough effect; inconclusive = small, poorly fitted or top-dose-only effect, or another doubt; inactive = no such curve, though single readings can be large; an effect the other way counts as inactive or inconclusive.

SMILES	RORg inh	HepG2 tox	TGFb SMAD3 inh	ATXN2 expr inh	ATXN viability	VP16 counter
CN(C)CCn1c2c(c(SCC(=O)Nc3ccc(F)cc3F)nc1=O)CCC2	.	-	?	.	.	.
N[C@H](C(=O)O)[C@@H](O)c1ccc(O)c(O)c1	.	.	.	-	-	.
O=C(Nc1nc2ccccc2n1CCOc1ccc(Cl)cc1)c1ccco1	1.41µM	-	-	?	?	2.51µM
COc1ccc(-c2nnc(NC(=O)c3ccccc3C)o2)cc1	0.63µM	-	?	?	-	0.79µM
Cc1ccc(-c2nc3ccc(Cl)cc3c(=O)n2O)cc1	?	-	-	-	-	11.2µM
CCn1ccnc1CN(C)Cc1cn(C)nc1-c1ccccc1F	?	-	-	-	-	-
Cc1ccc(OCc2n[nH]c(=S)n2-c2ccccc2)cc1C	2µM	-	-	-	-	?
CNCc1cc(Br)c(OCC(=O)Nc2ccccc2OC)c(OC)c1	-	-	-	-	?	-
O=c1c2cc(F)ccc2[nH]c(=S)n1Cc1ccc(F)cc1	1.41µM	-	-	-	-	3.16µM
O=C(NNC1=Nc2ccccc2SC1)c1ccc(Cl)cc1	1.12µM	-	-	14.1µM	?	5.62µM
CCOC(=O)c1ccc(NC(=O)Cn2cnc3sc(C(=O)OCC)c(C)c3c2=O)cc1	.	-	-	-	-	.
COc1cc2nccc(Oc3ccc(NC(=O)C4(C(=O)Nc5ccc(F)cc5)CC4)cc3)c2cc1OC	.	.	.	19µM	.	.
NC(=O)c1c(NC(=O)c2ccc([N+](=O)[O-])o2)sc2c1CCCC2	-	-	?	-	-	-
Cc1ccccc1NS(=O)(=O)c1ccc(S(=O)(=O)N2CCCC2)cc1	.	-	-	.	-	.
Cc1cccc(CNC(=O)c2cnn(-c3nccc(-c4ccccc4F)n3)c2C)n1	.	.	.	.	-	.
O=C(O)CCc1c(C(=O)O)[nH]c2cc(Cl)cc(Cl)c12	-	.	.	.	.	-
O=C(NC(=S)N1CCN(c2ccccc2)CC1)c1ccccc1	1.41µM	.	.	.	.	1.12µM
O=C(N/N=C1/CCc2ccccc21)C1CC1	-	-	-	-	-	-
Cc1cccc(NC(=O)Nc2nnc(N(C)Cc3ccccc3)s2)c1	.	-	-	.	.	.
CC(=O)Nc1ccc(/C=C/c2nc3ccccc3s2)cc1	.	-	-	.	.	.
CC(/C=N\NC(=O)Cn1c(C)nc2ccccc21)=C\c1ccccc1	-	-	-	?	?	12.6µM
Cc1ccc2c(Cl)cc(Cl)c(OCC(=O)NC3CCS(=O)(=O)C3)c2n1 (centres undefined)	8.9µM	-	-	-	-	11µM
O=C(N/N=C/c1cn(-c2ccccc2)nc1-c1cccs1)c1ccncc1	1.3µM	-	-	-	?	2.2µM
N/C(=N\NC(=O)c1ccccc1Cl)c1cc2ccccc2oc1=O	14µM	-	-	-	-	?
CC(C)Cc1nnc(NC(=O)c2cc(-c3ccccc3)nc3ccccc23)s1	4.5µM	-	-	-	-	?
SMILES	RORg inh	HepG2 tox	TGFb SMAD3 inh	ATXN2 expr inh	ATXN viability	VP16 counter
COc1ccc(-c2noc(CSc3nnc(Cc4ccccc4)n3-c3cccc(C)c3)n2)cc1	.	-	?	?	.	.
COc1cc([N+](=O)[O-])ccc1-c1ccc(/C=N\n2cnnc2)o1	-	-	-	.	-	-
Cc1ccc(C(C)C)c(OCc2ccc(-c3nnco3)cc2)c1	3.98µM	-	-	?	-	?
CCCC12CN3CC(C)(CN(C1)C3c1ccc(CC)cc1)C2=O (centres undefined)	.	-	-	-	-	.
CCC(=O)Nc1nc2ccccc2n1Cc1ccccc1	0.708µM	-	-	-	-	2.24µM
Cc1ccccc1C(=O)Nc1nnc(-c2ccncc2)o1	2.8µM	-	-	-	-	5µM
CCOc1ccc2c(c1)ncn2Cc1ccccc1	11.2µM	-	-	-	-	-
CN1CC(=O)N(CC(=O)Nc2cccc(C#N)c2)c2ccccc2C1=O	.	-	-	-	-	.
Cc1ccccc1-c1n[nH]c(=S)n1/N=C/c1c(C)nn(-c2ccccc2)c1C	4.5µM	-	-	-	-	?
COc1ccc(N2CCN(CC(O)COc3ccccc3C(C)(C)C)CC2)cc1 (centres undefined)	.	-	?	-	-	.
S=c1[nH]nc(COc2cccc3ccccc23)n1Cc1ccccc1	3.2µM	-	?	-	-	?
CCCCOc1ccc(C(=O)NCCc2sc(-c3cccc(F)c3)nc2C)cc1	.	-	-	-	-	.
Cn1c(=O)oc2cc(S(=O)(=O)NC3CCCc4ccccc43)ccc21 (centres undefined)	-	-	-	-	-	-
O=S(=O)(Nc1cccc2cccnc12)c1ccc(S(=O)(=O)N2CCCC2)cc1	2.51µM	-	?	?	-	5.01µM
NS(=O)(=O)c1ccc(CCn2c(=S)[nH]c3ccc(F)cc3c2=O)cc1	?	-	-	.	-	-
COC(=O)c1ccc2nc(-c3cccc(N)c3)cn2c1	6.3µM	-	-	?	-	7.9µM
Cc1csc(N/N=C/c2ccccn2)n1	0.35µM	-	?	14µM	.	1.1µM
COc1nc2cc(C)ccc2cc1-c1noc(-c2cccnc2)n1	-	.	.	.	.	-
CCOCC(=O)Nc1c(C(=O)N2CCN(c3ncccn3)CC2)oc2ccccc12	-	-	-	-	-	-
COc1cc(OC)c(NC(=O)c2nn(-c3ccc(C)cc3)c(=O)c3c2c2ccccc2n3C)cc1Cl	.	-	-	-	-	.
COc1ccc(C2=Nc3ccccc3NC(=O)C2N(CCc2ccccc2)C(=O)c2cccs2)cc1 (centres undefined)	.	-	?	-	?	.
CC(C)(CCO)NC(=S)NC1CC2C=CC1C2 (centres undefined)	?	-	-	-	-	?
CCn1c(NC(C)=O)nc2ccccc21	?	-	?	-	-	?
Cc1ccc(CNC(=O)CCCN2C(=S)NC(C)(C)CC2C)cc1 (centres undefined)	?	-	-	-	-	-
COc1cccc(/C=N/NC(=O)CC(C)O)c1OC/C=C/c1ccccc1 (centres undefined)	11.2µM	-	-	?	-	15.8µM
CC(C)C(=O)NC(=S)Nc1ccccc1N1CCN(C(=O)c2ccc(Cl)cc2)CC1	5.6µM	-	-	-	-	5µM
C=CCOc1ccccc1CNCCc1ccc(S(N)(=O)=O)cc1	-	-	-	-	-	-
Cc1cnc(-n2ncc(C(=O)N(C)CC3CCCN(C)C3)c2C2CC2)nc1-c1cccs1 (centres undefined)	.	.	.	.	-	.
CCCCN(c1ccccc1)S(=O)(=O)c1cccc2cccnc12	-	-	-	.	-	14.1µM
CN(C)c1ccc(CNC(=O)c2ccc(Cn3c(=O)c4cccn4c4cccnc43)cc2)cc1	.	-	-	.	.	.

Bioassay records as filed in PubChem.
